# Hedgehog inh: blocks Sonic Hedgehog signaling. Shh-LIGHT2 Gli-luciferase reporter, 30 h. 22,000 tested, 2.1% active. inhibition, % (no concentration beside the values);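 active = mean inhibition across valid replicates above about 65%, limit read from the data; inconclusive = mean under the limit, yet half or more replicates past it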;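 note: pathway switched on by Shh-conditioned medium diluted 1 in 25 in low serum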
# MITF inhib: blocks MITF activity; TRPM1 promoter luciferase, luminescence, 24 h; inhibition, % (test concentration not listed); 37,000 tested, 0.28% active; in the data active = inhibition above about 85%; inconclusive = no clear call, values can overlap the other calls; inactive = below about 68%;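 note: human melanocyte line stably carrying TRPM1 promoter luciferase reporter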
# BJeLR viab HTS: BJeLR cell viability reduction; BJeLR fibroblasts viability, CellTiterGlo ATP luminescence, 48 h; HRASV12, hTERT and SV40 LT/ST transformed; viability loss activity score, % (test concentration not listed); 30,000 tested, 0.64% active; AID 2275; in the data active = viability loss activity score above about 50%; inconclusive = no clear call, values can overlap the other calls; inactive = below about 35%;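 note: higher score means fewer live cells and less ATP luminescence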
# An asterisk follows results filed as active; ? = inconclusive; nt = not tested or not shown. This is one part of a sample in which hits are shown more often than they occur.
SMILES,Hedgehog inh,MITF inhib,BJeLR viab HTS
CN1C(=O)c2ccccc2NC(=O)[C@]12O[C@@H]2c1cccc(O)c1,-15,5,-7
C[C@@H]1CN([C@@H](C)CO)C(=O)c2cccc(NC(=O)Nc3ccccc3)c2O[C@H]1CN(C)Cc1ccc(C(F)(F)F)cc1,74*,40,8
CCn1c2c(c3cc(OCc4ccccc4)ccc31)CCCC2=O,77*,-25,4
Cc1noc(C)c1NC(=O)Nc1ccc2c(c1)C(=O)N([C@H](C)CO)C[C@H](C)[C@@H](CN(C)Cc1ccc(Oc3ccccc3)cc1)O2,33,-2,2
C[C@@H]1CN([C@H](C)CO)C(=O)c2cc(NC(=O)Nc3ccc(C(F)(F)F)cc3)ccc2O[C@@H]1CN(C)Cc1ccc(C(F)(F)F)cc1,nt,36,0
CC1(C)CC[C@]2(C(=O)O)CC[C@]3(C)C(=CCC4[C@@]5(C)CC[C@H](O[C@@H]6O[C@H](C(=O)O)[C@@H](O[C@@H]7O[C@H](CO)[C@@H](O)[C@H](O)[C@H]7O)[C@H](O)[C@H]6O[C@@H]6O[C@H](CO)[C@@H](O)[C@H](O)[C@H]6O)C(C)(C)C5CC[C@]43C)C2C1 (some centres not stated),16,0,-4
CC(C)NC(=O)Nc1ccc2c(c1)C(=O)N([C@@H](C)CO)C[C@H](C)[C@H](CN(C)Cc1ccc(-c3ccccc3)cc1)O2,5,13,2
Cn1cccc1/C=C1\CCc2ccccc2C1=O,nt,nt,73*
COC(=O)CSc1nnc(CNC(=O)c2ccccc2F)n1Cc1ccccc1,nt,nt,-2
Cc1cc(C(=O)Nc2cccc3c2O[C@H](CN(C)Cc2ccc(Oc4ccccc4)cc2)[C@@H](C)CN([C@@H](C)CO)C3=O)n(C)n1,77*,45,-4
CCCNC(=O)C1=C(C)C(=O)OC12CCCCC2,nt,nt,-2
Fc1c(F)c(C(F)(F)F)c(F)c2c1Oc1cc(Cl)c(Cl)cc1O2,nt,nt,4
C[C@H]1CN([C@@H](C)CO)C(=O)c2cc(NC(=O)Nc3ccc(C(F)(F)F)cc3)ccc2O[C@@H]1CN(C)Cc1ccc(C(F)(F)F)cc1,nt,95*,4
O=C(Nc1ccccc1C(=O)N1CCCC1)C(c1ccccc1)c1ccccc1,nt,nt,-1
COC(=O)c1ccc([C@H]2C(C#N)=C(N)C(C#N)(C#N)C3=CCC(C(C)(C)C)C[C@@H]32)cc1 (some centres not stated),84*,80,-3
CC(C)CC1NC(=O)C(CC(C)C)N(O[C@@H]2O[C@H](COC(=O)CCC(=O)O)[C@@H](O)[C@H](O)[C@H]2O)C1=O (some centres not stated),74*,50,47
CC1CCC(C(C)C)C(NC(=S)Nc2cccc(F)c2)C1 (configuration not stated),102*,66,1
Cc1ccc(S(=O)(=O)N(C)C[C@@H]2Oc3c(NC(=O)Nc4ccc(F)cc4)cccc3C(=O)N([C@@H](C)CO)C[C@@H]2C)cc1,108*,30,-7
COc1cc(O)cc2c1C(=O)OC(C)C2 (configuration not stated),-46,6,5
C=CCn1cnc2ccc(Br)cc2c1=O,nt,nt,-1
Cc1ccc(N2C(=O)C(CC(=O)Nc3ccccc3)N(Cc3ccc4c(c3)OCO4)C2=O)cc1 (configuration not stated),nt,nt,-5
CCC(=O)Nc1cc2nc3[nH]c(=O)n(C4CCCCCC4)c(=O)c3nc2cc1C,nt,nt,3
COc1cc2c(c(O)c1OC)C(=O)CC(c1ccc(O)cc1)O2 (configuration not stated),33,-19,-2
CC(C)CNC(=O)N1c2ccccc2Sc2ccccc21,nt,nt,9
COc1ccc(OC)c(NC(=O)CS(=O)(=O)c2cccc3nsnc23)c1,nt,nt,4
SMILES,Hedgehog inh,MITF inhib,BJeLR viab HTS
CSc1sc(C#N)c2c1C(=O)CC(c1ccccc1)C2 (configuration not stated),86*,11,0
CC(C)(C)C1CCC2(CC1)C(C#N)C2(C#N)C(=O)c1ccccc1 (configuration not stated),?,85*,7
C=CCN(C(=O)c1cc2c(-c3ccc(OC)c(OC)c3)nn(C)c2s1)c1ccccc1,nt,nt,-8
CCCc1c(C(=O)O)c(O)cc2c1C(=O)c1c(O)cccc1C2=O,0,8,2
CSc1cccc(NC(=S)Nc2cccc(SC)c2)c1,nt,nt,-8
CC1CC(C)CN(C(=O)Cn2c(=O)n(-c3ccc(Cl)cc3)c(=O)c3c4c(sc32)CCC4)C1 (configuration not stated),nt,nt,-12
CCCCc1c(C)c(C#N)c2[nH]c3ccccc3n2c1=O,nt,nt,12
C[C@H]1CN([C@@H](C)CO)C(=O)c2cccc(NC(=O)Nc3ccc(C(F)(F)F)cc3)c2O[C@H]1CN(C)S(=O)(=O)c1ccc(Cl)cc1,105*,-3,0
CC1=C(C(=O)Nc2ccccc2)C(c2ccc(C(C)C)cc2)n2c(nc3ccccc32)N1 (configuration not stated),nt,nt,0
CCC(=O)N1CCc2cc(S(=O)(=O)Nc3ccc(CC)cc3)ccc21,nt,nt,5
COC(=O)C[C@H]1C(C)(C)C(=O)[C@@H]2CC3=C4CC(=O)O[C@@H](c5ccoc5)[C@]4(C)CCC3[C@@]1(C)C2=O (some centres not stated),-15,1,0
CC1(C)CC(=O)C=C(Sc2nc3cc(Cl)ccc3s2)C1,?,?,69*
CC(C)(C)C1CC=C2[C@H](C1)[C@@H](c1ccsc1)C(C#N)=C(N)C2(C#N)C#N (some centres not stated),1,5,4
Cc1ccc(S(=O)(=O)N(C)C[C@@H]2Oc3c(NC(=O)Nc4ccc(F)cc4)cccc3C(=O)N([C@H](C)CO)C[C@@H]2C)cc1,117*,55,-2
COc1cc2c(c(OC)c1OC)C[C@H]1COC(=O)[C@@H]1Cc1c-2cc(OC)c(OC)c1OC,67*,nt,nt
Cc1ccc(-c2noc(CNc3ccc(Oc4ccccc4)cc3)n2)cc1,nt,nt,-1
Cc1cc(C)c2cccc(NC(=O)COc3ccc4oc5c(c4c3)CCCC5)c2n1,nt,nt,4
CC1CCCC(C)N1C(=O)c1cc(-c2ccc(Cl)cc2)on1 (configuration not stated),nt,nt,-3
COc1cc2c(c(OC)c1OC)-c1ccc(OC)c(=O)cc1[C@@H](NC(C)=O)CC2,91*,55,60*
Cn1c(C(=O)O)c(CC(=O)Nc2cnc3ccccc3c2)c2ccccc21,nt,nt,5
COc1ccc(OCC(=O)Nc2cc(-c3nc4ccccc4s3)ccc2C)cc1,nt,-26,nt
CCNC(=S)N(CCc1c(C)[nH]c2ccccc12)Cc1ccccn1,nt,nt,0

# Bioassay records: PubChem BioAssay, Broad Institute
